SMILES strings stand for the structures. The campaign covered roughly 360,000 compounds. About 2,000 (0.56%) were called active. The sample as a whole holds a higher share of actives than the screen did. Values without a mark were called inactive.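 The calls were made as follows: active = activation above the average of all compounds screened plus 3 SD, cutoff fixed separately per campaign (cut at about 7.5% in these data); inactive = the rest.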

The nature of the test: GAA850 frataxin promoter reporter upregulation – cell-based, luciferase luminescence, HEK293 lucGAA850, primary screen (AID 540364).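 Also: 0% = DMSO wells and 100% = 10 µM SAHA wells.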 As to conditions: HEK293 lucGAA850 FXN promoter luciferase reporter, 24 h; at 6 µM; active compounds read high. A general note: Reporter assays use an easily measured gene product as a stand-in for the process of interest.
Consider `CC(C)(C)c1ccc(OC(=O)N2CCCCC2)cc1`, for which the activation is 8.59% (active).
In the case of `NCC(O)c1ccc(O)cc1` (stereo not given) it was 2.36%; in that of `CC(=C1C(=O)c2ccccc2C1=O)N1CCN(CCN=Cc2c(O)n(C)c(=O)n(C)c2=O)CC1`, 1.17%.
In the case of `COc1ccc(Br)cc1CNCCc1cccc(Cl)c1` it was -0.31%; in that of `O=C(c1cc2nc(-c3ccccc3)cc(-c3ccccc3)n2n1)N1CCC2(CC1)OCCO2`, -0.55%; in that of `O=C1C2(Cl)C3(Cl)C4(Cl)C(Cl)(Cl)C5(Cl)C3(Cl)C1(Cl)C5(Cl)C24Cl` (stereo not given), 9.58% (active).
Take `COc1ccc(-n2c(-c3ccccc3)nc3ccccc3c2=O)cc1`: the activation is 0.96%.
Consider `CN1CCN(C(=O)COc2ccc(C(C)(C)C)cc2Br)CC1`, for which the activation is -0.38%.
In the case of `O=C(Nc1cccc(OC(=O)N2CCCCC2)c1)N1CCOCC1`, the activation was -1.14%.
As to `CCN(CC)P(=O)(Oc1cccc(C)c1)N(CC)CC`, the activation was -1.37%.

The values above are taken from PubChem BioAssay AID540364 (The Scripps Research Institute Molecular Screening Center, 2011).
